Screening data deposited in PubChem by Broad Institute.
esBAF inh = SWI/SNF esBAF complex inhibition; mouse ES cells, Bmi1-luciferase knock-in reporter, 24 h; 100% = twice the neutral-well signal; reporter increase, % at 12.5 µM; 350,000 tested, 2% active; AID 602393; in the data active = activation above about 40%; inconclusive = no clear call, values can overlap the other calls;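 also: 0% = median of the plate's neutral control wells and 100% = double that signal; a rise in the Bmi1 reporter signal indicates esBAF inhibition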
miR-122 sensor = inhibitors of miR-122 in Huh7 cells | activation (reporter increase), % at 12.5 µM | 340,000 tested, 0.3% active | Huh7 miR-122 Renilla luciferase sensor, 48 h; neutral wells = 0, positive control = 100 | AID 602342;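 active = mean replicate activation score at least 90 and every replicate individually at or above 90; inconclusive = only one of the two criteria met; inactive = neither criterion met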;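 also: higher luciferase means less miR-122 activity so hits act as miR-122 inhibitors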
MITF act = increases MITF-driven TRPM1 promoter luciferase signal. SK-MEL-5 TRPM1-promoter luciferase, 24 h; % of positive control, neutral wells = 0. 300,000 tested, 0.75% active. activation, % at 12.5 µM;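 active = mean activation of at least 80% with every replicate also reaching 80%; inconclusive = mean reaches 80% but some replicate falls short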;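 also: 0% = neutral control wells and 100% = parthenolide positive control wells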
Wnt act = Wnt/beta-catenin pathway activation; 300,000 tested, 1.2% active; Wnt/beta-catenin reporter cell assay, activator, plate reader; AID 743398; activation, % at 9.35 µM; in the data active = activation above about 30%, passing the limit was not always enough; inconclusive = no clear call, values can overlap the other calls;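 also: 0% = neutral control wells and 100% = positive control wells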
Env fusion inh = inhibitors of HIV Env-mediated cell fusion. HeLa-JRFL Env/CEM21 cell fusion, luciferase. inhibition, % at 12.3 µM. 360,000 tested, 1.1% active. AID 651610;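 active = mean replicate inhibition score of at least 50 and every replicate individually at or above 50; inconclusive = only one of the two criteria met; inactive = mean below 50 and not all replicates reaching 50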;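 also: 0% = plate neutral controls and 100% = maraviroc near 300 nM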
* marks the source's active call; other numbers are inactive results; i = inactive; ? = inconclusive; nt = no result shown; ! = not active in a repeat; [ ] = dose if it differs, or a comment. A selection: hits, their analogues and other compounds. The true share with any hit is near 3.4%.

SMILES	esBAF inh	miR-122 sensor	MITF act	Wnt act	Env fusion inh
CC(C)Oc1ccc(CNC(=O)Oc2ccccc2)cc1	-3	5	92*	-1	-4
O=C(Nc1ccc(N2CCN(C(=O)c3ccco3)CC2)cc1)c1cc(Br)ccc1Cl	-4	-8	-2	-2	nt
Cc1ccc(S(=O)(=O)N2C[C@@H]3[C@H]4CC[C@H](C4)[C@@H]3[C@@H](C)[C@@H]2c2ccn(Cc3ccccc3)c2)cc1	1	nt	7	-2	63*
Cc1cc(C)cc(NC(=O)CSc2nc3ccncc3[nH]2)c1	-5	nt	nt	-1	-7
O=C(/C=C\c1ccco1)Oc1cccc2cccnc12	nt	nt	-12	40*	10
c1ccc(Cc2nc3ccccc3s2)cc1	29	9	-6	21	-10
O=C(C[C@H]1C[C@H]2c3cc(NC(=O)Nc4ccc(C(F)(F)F)cc4)ccc3O[C@H]2[C@@H](CO)O1)NCc1ccc2c(c1)OCO2	-6	0[16.7 µM]	nt	nt	-9[16.7 µM]
COc1cccc(S(=O)(=O)N2CC3(CN(C(=O)Nc4cccc(F)c4)[C@@H](CO)c4[nH]c5cc(OC)ccc5c43)C2)c1	nt	nt	nt	nt	93*[16.7 µM]
NC(=O)CC(NC(=O)c1ccc(Br)cc1)c1ccc(N2CCC(Cc3ccccc3)CC2)c([N+](=O)[O-])c1 (configuration not stated)	4	4	-3	0	22
Cc1ccccc1-c1nnc(-c2ccccc2)o1	43*	17	41	nt	nt
CCCCc1ccc(-c2nc(N)n[nH]2)cc1	29	0	57	35*	-164
Cc1cccc(C(=O)N2CCCC(c3nc(-c4ccc(C)o4)no3)C2)c1 (configuration not stated)	51*	0	55	12	-45
CO[C@@H]1CN(C)C(=O)c2cc(NC(=O)NC3CCCCC3)ccc2OC[C@@H](C)N(C(C)=O)C[C@@H]1C	-2	-5[16.7 µM]	nt	nt	nt
CCc1ccc(CNc2ccc3c(c2)ncn3CC)cc1	75*	2	91*	29	-34
CCOc1cccc2cc(C(=O)N3CC(C)OC(C)C3)c(=O)oc12 (configuration not stated)	-12	1	-2	-1	8
COC(=O)c1sc(NC(=O)c2oc3ccccc3c2C)nc1C	60*	4	18	nt	nt
O=C(OCC(=O)N(Cc1ccccc1)Cc1ccccc1)c1cccc(O)c1	-1	-13	-1	3	nt
Cc1ccc(NC(=O)COc2ccc3oc4c(c3c2)CCCC4)nc1	-3	-4	-3	0	nt
Cc1ccccc1-c1ccc2c(c1)O[C@@H](CN(C)C(=O)Nc1ccc(C(F)(F)F)cc1)[C@@H](C)CN([C@@H](C)CO)S2(=O)=O	9	-20[16.7 µM]	nt	nt	6[16.7 µM]
C[C@H](CO)N1C[C@H](C)[C@H](CN(C)C(=O)Nc2ccc(F)cc2)Oc2cc(-c3ccc(F)cc3)ccc2S1(=O)=O	nt	-2[16.7 µM]	nt	nt	-24[16.7 µM]
CCOC(=O)CNS(=O)(=O)c1cc(-c2nnc(Nc3ccc4c(c3)OCO4)c3ccccc23)ccc1C	3	106*	-7	nt	nt
COc1cccc2cc(C(=O)OCC(=O)N3CC(C)OC(C)C3)c(=O)oc12 (configuration not stated)	64*	nt	63	-2	-38
Cc1cc(NC(=O)c2cc(-c3ccco3)on2)no1	1	nt	8	nt	-44
COc1ccc(Cl)cc1Nc1nc(N)c2ccccc2n1	13	19	nt	7	-146
COc1ccc(S(=O)(=O)NCc2ccccn2)cc1OC	3	13	nt	-1	14
SMILES	esBAF inh	miR-122 sensor	MITF act	Wnt act	Env fusion inh
COC(=O)CSc1nc2ccccc2c(=O)n1C	-1	-1	3	42*	-93
COC(=O)Cc1ccc(NC(=O)c2cccs2)cc1	49*	5	68	18	-61
CCCN(C)C[C@H]1Oc2cc(C3=CCCC3)ccc2S(=O)(=O)N([C@H](C)CO)C[C@@H]1C	nt	16[16.7 µM]	nt	nt	1[16.7 µM]
O=C1CC(c2ccc3c(c2)OCCO3)Oc2ccccc21 (configuration not stated)	84*	-4	104*	?	-62
CCCC(=O)Nc1ccc2c(c1)OC[C@H](C)N(Cc1ccc(-c3ccccn3)cc1)C[C@@H](C)[C@H](OC)CN(C)C2=O	2	3[16.7 µM]	nt	nt	nt
O=c1cc(-c2cccc(F)c2)oc2ccccc12	51*	-5	30	-1	-310
O=C(Nc1ccc(NC(=O)C2CCCCC2)nc1)c1ccccn1	47*	-4	94*	?	-16
c1ccc(-c2csc(-c3ccncc3)n2)cc1	27	-7	33	13	-16
O=C(C[C@@H]1C=C[C@H](NC(=O)Nc2cc(F)ccc2F)[C@@H](CO)O1)Nc1ccc(-c2ccccc2)cc1	-2	nt	nt	nt	-5[16.7 µM]
O=C(NC(=O)c1ccc(F)cc1F)Nc1ccc(Cl)cc1	nt	nt	64	33*	-42
O=c1cc(-c2ccc(O)cc2)oc2ccc(O)cc12	37	-1	78	56*	10
COc1ccc(S(=O)(=O)N2CCCCCC2)cc1NC(=O)CN(C)Cc1ccc2c(c1)OCO2	-18	46	-18	-1	58*
COc1ccc(-c2cc(C(=O)N3CCN(c4ccccc4O)CC3)c3ccccc3n2)cc1OC	nt	6	10	1	-2
C[C@H](CO)N1C[C@H](C)[C@@H](CN(C)S(=O)(=O)c2ccc(F)cc2)Oc2ccc(NC(=O)C3CC3)cc2CC1=O	1	-8[16.7 µM]	nt	nt	-4[16.7 µM]
O=C(Nc1nc(-c2ccccn2)cs1)C1COc2ccccc2O1 (configuration not stated)	9	13	-15	1	25
C[C@@H]1CN([C@H](C)CO)C(=O)c2cc(NC(=O)Nc3ccc4c(c3)OCO4)ccc2O[C@H]1CN(C)Cc1ccncc1	0	-8[16.7 µM]	-1	-1	58*
Cc1ccn2c(Cc3ccccc3)c(-c3ccc(F)cc3)nc2c1	45*	2	nt	12	-5
COc1ccc(S(=O)(=O)N(C)C[C@@H]2Oc3c(NC(=O)Nc4c(C)noc4C)cccc3C(=O)N([C@H](C)CO)C[C@H]2C)cc1	4	0[16.7 µM]	nt	nt	-15[16.7 µM]
NC(=O)C1CCN(C(=O)c2cc3ccccc3cc2O)CC1	-8	nt	1	-1	63*
COc1ccc(NC(=O)Nc2ccc3c(c2)C(=O)N([C@H](C)CO)C[C@H](C)[C@H](CN(C)C(=O)Nc2ccccc2)OCCCC[C@H](C)O3)cc1	-5	17[16.7 µM]	nt	nt	-19[16.7 µM]
CCCCOC(=O)Nc1ccc(C(=O)OC)cc1	79*	-10	64	53*	-93
CCOCc1nnc(NS(C)(=O)=O)s1	0	268*	8	nt	-26
CCOc1ccc(N2C(=O)c3ccccc3C2O)cc1 (configuration not stated)	?	-1	nt	43*	-91
COc1ccc(-c2ccc(-c3noc(-c4ccco4)n3)c(OC)n2)cc1	48*	-2	54	4	-72
COc1ccc(-c2cn(Cc3ccc(C(N)=O)cc3)c(-c3ccncc3)n2)cc1	76*	2	106*	47*	-82
CCn1cc(SCC(=O)NCc2ccc3c(c2)OCO3)c2ccccc21	-7	nt	nt	-1	67*
c1cnc2nc(-c3ccc4c(c3)OCO4)cn2c1	?	-8	87*	-2	-9
